The text below walks through data of PubChem BioAssay AID750 (Sanford-Burnham Center for Chemical Genomics, 2007).

The campaign covered roughly 86,000 compounds. About 140 (0.16%) were called active. Shown is part of a subset that was picked to be rich in actives. A number with no mark means an inactive call.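 The calls were made as follows: active = activation factor of at least 2 for MT1-MMP transcription at 10 µM; inactive = the rest.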

The assay can be described thus: MT1-MMP promoter reporter activation – cell-based, luciferase luminescence, primary screen (AID 750). The conditions noted are these: HT1080 MT1-MMP promoter luciferase reporter, overnight, at 10 µM, stronger effect = higher value.
`CN1CCN(C(=O)Cn2c(C(F)(F)F)nc3ccccc32)CC1`: the activation factor was 1.2.
The value for `CC(C)C(OC(=O)c1cccs1)C(=O)NC1CCCCC1` (stereo not given) was 1.3; that for `CC1=C(C(=O)OC(C)(C)C)C(c2ccc(Br)cc2)NC(=O)N1CCCC(=O)O` (stereo not given) was 1.1.
In the case of `COc1ccc(NC(=O)Cn2c(=O)n(Cc3ccco3)c(=O)c3ccccc32)cc1`, the activation factor is 1.
Turning to `O=c1[nH]c(SCc2ccccc2)nnc1-c1ccccc1`, the activation factor is 1.1.
The value for `Cc1noc(NS(=O)(=O)c2ccc(N/C=C/C(=O)c3ccccc3)cc2)c1C` was 1.3; that for `Cc1cnc(NC(=O)CSc2nnc(C)s2)s1` was 1.
The result for `O=C(c1cc2c(s1)CCC2)N1CCN(c2ccccc2)CC1` reads 1.1.
`O=C(NCCN1CCN(Cc2ccccc2)CC1)c1cc2c(=O)[nH]c3ccccc3c2s1`: the activation factor is 1.
The value for `CC1=NN(/C(=N\c2nnc(C)s2)Nc2ccccc2)[C@H](c2ccc(C)cc2)S1` was 1.1; that for `COc1ccc(CNc2ccc3c(c2)CCC3)cc1OC` was 1.1; that for `O=C(OC1CCCCC1=O)c1cccc(S(=O)(=O)NCc2ccccc2)c1` (stereo not given) was 1.2.
The result for `CCCNC(=O)NCc1ccc(N2CCCC2=O)cc1` reads 1.1.
The result for `CN(Cc1nc2ccccc2c(=O)[nH]1)Cc1cc(=O)oc2ccc3ccccc3c12` reads 1; that for `Cc1[nH]n(-c2ccc(Cl)cc2)c(=O)c1/C=N/n1c(C)nc2ccccc2c1=O`, 1; that for `CC1(C)Cc2cccc(OCC(N)=O)c2O1`, 1.2.
Take `CCN(CC(=O)NC1CCS(=O)(=O)C1)c1nc(-c2cccnc2)nc2ccccc12` (stereo not given): the activation factor is 1.1.
The result for `CC1CCN(C(=O)CN(c2ccc(Oc3ccccc3)cc2)S(C)(=O)=O)CC1` reads 1; that for `CCOc1ccc(C(=O)NC(C(=O)NCc2ccccn2)C(C)C)cc1` (stereo not given), 1.3; that for `S=C1NC(c2ccccc2)=NCN1c1ccc(Br)cc1`, 1.2.
The result for `Cc1ccc(N(Cc2ccc(C(=O)Nc3ccccc3C(=O)NCc3ccco3)cc2)S(C)(=O)=O)cc1C` reads 1.1; that for `CCOc1ccc(NC(=O)c2ccccc2NS(C)(=O)=O)cc1`, 1.3.
The result for `Cc1ccc(/C=N/NC(=O)C2=NNC(c3ccccc3)(c3ccccc3)C2)c(O)c1` reads 1.1; that for `Cc1ccc(C(=O)N2CCCC2)c(F)c1F`, 1.2; that for `CCOc1cc(NC(=O)c2cnccn2)c(OCC)cc1NC(=O)c1ccc(C)cc1`, 1.3.
Take `Cc1cc(N/C=C\C(=O)c2ccc(Cl)c(Cl)c2)no1`: the activation factor is 2.1 (active).
The result for `O=C(NCc1ccc2c(c1)OCO2)C12CC3CC(CC(C3)C1)C2` reads 1; that for `CC(C)C[C@@H](N)c1nnc(SCC(=O)c2ccc(Cl)cc2)o1`, 1.1; that for `COc1ccc(C2=NOC3(CC(=O)N(c4ccc(Cl)cc4)C3=O)C2)c(OC)c1` (stereo not given), 1.
The value for `OC(CN1C2=NCCCN2c2ccccc21)c1ccc(Br)cc1` (stereo not given) was 1.2; that for `C=CCn1c(SCc2c(C)noc2C)nc2sc3c(c2c1=O)CCC(C)C3` (stereo not given) was 0.6.
The result for `Cn1c(Cc2cccc3ccccc23)nnc1SCC(=O)N1CCN(c2cccc(Cl)c2)CC1` reads 1.1; that for `CC(C)NC(=O)CSc1nnc(COc2ccccc2Cl)o1`, 1.1.
Turning to `Cc1cc2nc(SCCN3CCOCC3)[nH]c2cc1C`, the activation factor was 2 (active).
The result for `COc1ccccc1NC(=O)C1CCCN(c2cc(C)nc3ncnn23)C1` (stereo not given) reads 1.1; that for `O=C(CN1C(=O)C2C3C=CC(C3)C2C1=O)Nc1nc(-c2ccccn2)cs1` (stereo not given), 1.2; that for `CC(C)CCSc1ncnc2c1oc1nc3c(cc12)COC(C)(C)C3`, 1.1.
The value for `CC1CC(C)CN(CC(=O)N2c3ccccc3CCc3ccccc32)C1` (stereo not given) was 1.1; that for `COc1ccc(C(=O)NN(C)c2nc(-c3ccccc3)cc(C)c2S(C)(=O)=O)cc1` was 1.1.
For the compound `CCOc1ccc(S(=O)(=O)NCCSc2ccccc2)cc1`, the activation factor was 1.1.
The value for `COC(=O)c1ccc(NC(=O)Nc2ccc(C)cc2)cc1` was 1.6; that for `Cc1ccc(C2(C(F)(F)F)N=C3Sc4cc(C)cc(C)c4N3C(=O)N2)cc1` (stereo not given) was 1.1; that for `CC(C)OC(=O)CN1C(=O)C(=O)c2ccccc21` was 1.3.
Regarding `N#Cc1ccc(C=NC(c2ccccc2)c2ccccc2)cc1`, the activation factor is 1.2.
The result for `C=C(Cl)COC(=O)C1C2C=CC(C2)C1C(=O)O` (stereo not given) reads 1.1.
The value for `Cc1ccc(S(=O)(=O)NCCN2CCOCC2)cc1C` was 1.1; that for `Cc1cc(Oc2ccccc2)nc(N2CCOCC2)n1` was 1.1.
The value for `CC(C)C(NC(=O)c1ccc(Cl)cc1)C(=O)O` (stereo not given) was 1.1; that for `c1ccc(CCn2nnnc2CN2CCN(C3CCCC3)CC2)cc1` was 1.1; that for `CC1CCC2(CC1)NC(=O)N(CC(=O)c1cccn1C)C2=O` (stereo not given) was 1.2.
Regarding `Cc1ccc(-c2csc(NC(=O)Cc3cccs3)n2)cc1C`, the activation factor is 1.3.
Consider `Cc1cc(-c2ccccc2)nc(N2CCC(C(=O)NC34CC5CC(CC(C5)C3)C4)CC2)n1`, for which the activation factor is 1.3.
As to `Cc1cccc(C(=O)N2CCCN(C(=O)c3cccc(C)c3)CC2)c1`, the activation factor was 1.
For `Cc1ccc(-n2nc3cc(C)c(NC(=O)c4cccnc4)cc3n2)cc1`, the activation factor is 1.5.
As to `COc1ccc(N2CCN(C(=O)CNC(=O)c3ccc(C(C)(C)C)cc3)CC2)cc1`, the activation factor is 1.1.
The value for `C=C(C)CNC(=S)/N=c1\scc(C)n1CC` was 1.3; that for `COc1ccccc1NC(=O)CSc1nnc(C)n1CC1CCCO1` (stereo not given) was 1.1; that for `CN(C)c1nc(N)nc(CSc2ccccn2)n1` was 1.1.
The result for `NC(=O)c1ncc(C(F)(F)F)cc1Oc1ccc(F)cc1` reads 1.1; that for `O=C(Nc1nnc(SCc2c(Cl)cccc2Cl)s1)C1CCCO1` (stereo not given), 1.2.
Consider `CCCCCCSc1nsc(N)n1`, for which the activation factor was 1.4.
The value for `O=C1/C(=C\Nc2ccccc2)CCN1c1ncccn1` was 1.9.
The value for `O=S(=O)(c1ccc(Br)cc1)n1ccc2ccccc21` was 1.1; that for `C=C(C)C(=O)Nc1cccc(C(C)=O)c1` was 1.3; that for `CCC(C)(C(=O)NC1CCCCC1)N(C)C(=O)c1ccc2c(c1)OCO2` (stereo not given) was 1.
